Laboratory results published in article PMC7862700, “An all-to-all approach to the identification of sequence-specific readers for epigenetic DNA modifications on cytosine”.

What was measured:
Experiment in all cases: DAPPL (digital affinity profiling via proximity ligation, sequencing); 10 mM Tris-HCl pH 7.5, 50 mM NaCl, 1 mM DTT, 4% glycerol, room temperature, 30 min; GST-TFs on glutathione beads, 16-mer random dsDNA library, 0.1% formaldehyde crosslink after washing; high values mean tight binding
[1] = biological target: T1, FEV (Homo sapiens, UniProt Q99581 1-238); conditions: protein: recombinant; tags: N-terminal GST; dsDNA, one strand shown
T1 sequence: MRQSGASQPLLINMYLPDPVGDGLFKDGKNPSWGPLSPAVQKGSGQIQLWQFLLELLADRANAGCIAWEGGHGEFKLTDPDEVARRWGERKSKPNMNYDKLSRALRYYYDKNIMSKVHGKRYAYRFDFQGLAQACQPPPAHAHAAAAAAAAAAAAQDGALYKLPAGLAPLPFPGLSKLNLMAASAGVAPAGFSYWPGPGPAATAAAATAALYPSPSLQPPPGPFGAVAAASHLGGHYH
How it was run: (§1)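 The binding signal reported is, for every hexamer, its read frequency for a factor over its read frequency for the tag-only sample. Reads came from pools of yeast-expressed, GST-fused human transcription factors on glutathione beads, barcoded with DNA and mixed with that sample, which were incubated with 200 nmole of a random double-stranded 16-mer DNA library in Tris/NaCl/DTT/glycerol buffer at room temperature for 30 min. After washing, the pools were crosslinked with 0.1% formaldehyde, proximity-ligated with BsaI/T4 ligase for 1 h at 37 °C, PCR-amplified and sequenced on an Illumina NextSeq500.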

[2] = biological target: ETV5 (Homo sapiens, UniProt P41161 1-510); conditions: protein: recombinant; tags: N-terminal GST; dsDNA, one strand shown
ETV5, sequence (P41161 whole entry): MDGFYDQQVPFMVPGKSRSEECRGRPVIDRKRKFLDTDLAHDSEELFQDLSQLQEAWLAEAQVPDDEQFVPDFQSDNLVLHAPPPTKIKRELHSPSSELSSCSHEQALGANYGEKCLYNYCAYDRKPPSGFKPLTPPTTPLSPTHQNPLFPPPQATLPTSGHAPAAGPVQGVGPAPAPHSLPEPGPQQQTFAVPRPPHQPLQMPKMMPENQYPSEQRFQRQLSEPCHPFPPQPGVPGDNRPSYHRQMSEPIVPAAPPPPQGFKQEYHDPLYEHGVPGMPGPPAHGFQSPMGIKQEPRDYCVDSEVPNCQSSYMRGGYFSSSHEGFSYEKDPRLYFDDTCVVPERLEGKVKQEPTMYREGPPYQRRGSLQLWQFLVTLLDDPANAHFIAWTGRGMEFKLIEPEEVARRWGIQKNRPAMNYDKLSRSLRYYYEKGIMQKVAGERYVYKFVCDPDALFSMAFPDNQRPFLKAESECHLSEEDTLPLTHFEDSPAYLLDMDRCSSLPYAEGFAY
How it was run: as §1

[3] = biological target: HSF1 (Homo sapiens, UniProt Q00613 1-529); conditions: protein: recombinant; tags: N-terminal GST; chain copies: 3; dsDNA, one strand shown
HSF1, sequence (Q00613 whole entry): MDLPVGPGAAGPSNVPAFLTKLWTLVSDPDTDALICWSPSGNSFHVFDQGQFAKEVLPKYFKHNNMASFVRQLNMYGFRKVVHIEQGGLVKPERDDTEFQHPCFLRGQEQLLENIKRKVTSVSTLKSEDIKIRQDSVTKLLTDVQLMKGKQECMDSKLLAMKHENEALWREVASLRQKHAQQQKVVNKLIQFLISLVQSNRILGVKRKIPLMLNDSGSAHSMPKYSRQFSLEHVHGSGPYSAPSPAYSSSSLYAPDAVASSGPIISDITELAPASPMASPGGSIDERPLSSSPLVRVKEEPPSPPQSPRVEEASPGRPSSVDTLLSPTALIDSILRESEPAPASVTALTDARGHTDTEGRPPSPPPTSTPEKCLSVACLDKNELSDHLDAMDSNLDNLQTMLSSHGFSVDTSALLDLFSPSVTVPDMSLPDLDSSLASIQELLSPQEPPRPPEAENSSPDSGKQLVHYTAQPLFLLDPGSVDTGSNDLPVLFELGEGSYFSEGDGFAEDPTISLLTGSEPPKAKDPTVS
How it was run: as §1

[4] = biological target: T2, SPIC (Homo sapiens, UniProt Q8N5J4 1-248); conditions: protein: recombinant; tags: N-terminal GST; dsDNA, one strand shown
T2 sequence: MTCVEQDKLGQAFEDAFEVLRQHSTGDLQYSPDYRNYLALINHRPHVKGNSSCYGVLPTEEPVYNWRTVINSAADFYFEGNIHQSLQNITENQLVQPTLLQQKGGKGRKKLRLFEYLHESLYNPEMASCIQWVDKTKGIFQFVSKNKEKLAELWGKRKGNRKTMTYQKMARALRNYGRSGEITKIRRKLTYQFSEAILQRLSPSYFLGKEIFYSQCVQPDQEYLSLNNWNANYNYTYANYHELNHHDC
How it was run: as §1

[5] = biological target: ELF4 (Homo sapiens, UniProt Q99607 1-663); conditions: protein: recombinant; tags: N-terminal GST; dsDNA, one strand shown
ELF4, sequence (Q99607 whole entry): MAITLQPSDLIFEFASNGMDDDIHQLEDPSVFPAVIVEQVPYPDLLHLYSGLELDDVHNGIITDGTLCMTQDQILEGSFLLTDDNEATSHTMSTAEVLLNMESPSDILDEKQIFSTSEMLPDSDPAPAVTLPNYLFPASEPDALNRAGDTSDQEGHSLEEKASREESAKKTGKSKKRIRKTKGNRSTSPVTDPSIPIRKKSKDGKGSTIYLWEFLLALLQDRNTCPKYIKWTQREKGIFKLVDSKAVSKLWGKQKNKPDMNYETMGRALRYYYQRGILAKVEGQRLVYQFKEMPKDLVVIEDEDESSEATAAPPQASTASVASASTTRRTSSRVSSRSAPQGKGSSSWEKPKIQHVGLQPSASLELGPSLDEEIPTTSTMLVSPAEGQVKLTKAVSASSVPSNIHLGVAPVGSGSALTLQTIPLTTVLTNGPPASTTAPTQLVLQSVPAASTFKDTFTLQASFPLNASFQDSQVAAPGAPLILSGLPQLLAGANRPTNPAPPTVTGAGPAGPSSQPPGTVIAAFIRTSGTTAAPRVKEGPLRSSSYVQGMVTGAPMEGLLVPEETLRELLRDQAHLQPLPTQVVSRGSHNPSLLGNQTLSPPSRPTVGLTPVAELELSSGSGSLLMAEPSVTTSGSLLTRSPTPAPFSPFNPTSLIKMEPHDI
How it was run: as §1

[6] = biological target: T3, ELK4 (Homo sapiens, UniProt P28324-2 1-405); conditions: protein: recombinant; tags: N-terminal GST; dsDNA, one strand shown
T3 sequence: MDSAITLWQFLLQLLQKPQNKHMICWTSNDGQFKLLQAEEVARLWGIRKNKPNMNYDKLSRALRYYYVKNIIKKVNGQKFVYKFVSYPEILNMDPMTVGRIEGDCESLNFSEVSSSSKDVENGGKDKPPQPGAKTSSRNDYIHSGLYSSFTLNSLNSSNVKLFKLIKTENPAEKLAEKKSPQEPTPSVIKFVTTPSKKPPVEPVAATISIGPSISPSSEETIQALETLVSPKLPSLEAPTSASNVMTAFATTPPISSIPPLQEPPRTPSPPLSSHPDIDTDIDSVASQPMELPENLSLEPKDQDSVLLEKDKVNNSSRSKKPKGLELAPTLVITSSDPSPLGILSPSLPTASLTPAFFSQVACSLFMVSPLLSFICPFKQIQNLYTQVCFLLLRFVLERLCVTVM
How it was run: as §1

[7] = biological target: T4, ETV2 (Homo sapiens, UniProt O00321 1-342); conditions: protein: recombinant; tags: N-terminal GST; dsDNA, one strand shown
T4 sequence: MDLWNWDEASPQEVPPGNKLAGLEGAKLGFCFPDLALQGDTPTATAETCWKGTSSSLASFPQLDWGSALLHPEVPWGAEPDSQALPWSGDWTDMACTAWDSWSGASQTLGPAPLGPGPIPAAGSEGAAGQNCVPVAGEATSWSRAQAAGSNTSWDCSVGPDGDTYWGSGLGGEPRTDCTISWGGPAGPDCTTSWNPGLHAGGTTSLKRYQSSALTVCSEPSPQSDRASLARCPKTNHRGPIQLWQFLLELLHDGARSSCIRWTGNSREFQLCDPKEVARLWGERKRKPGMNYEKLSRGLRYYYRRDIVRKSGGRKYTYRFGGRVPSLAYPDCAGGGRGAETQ
How it was run: as §1

[8] = biological target: T5, ELF3 (Homo sapiens, UniProt P78545 1-371); conditions: protein: recombinant; tags: N-terminal GST; dsDNA, one strand shown
T5 sequence: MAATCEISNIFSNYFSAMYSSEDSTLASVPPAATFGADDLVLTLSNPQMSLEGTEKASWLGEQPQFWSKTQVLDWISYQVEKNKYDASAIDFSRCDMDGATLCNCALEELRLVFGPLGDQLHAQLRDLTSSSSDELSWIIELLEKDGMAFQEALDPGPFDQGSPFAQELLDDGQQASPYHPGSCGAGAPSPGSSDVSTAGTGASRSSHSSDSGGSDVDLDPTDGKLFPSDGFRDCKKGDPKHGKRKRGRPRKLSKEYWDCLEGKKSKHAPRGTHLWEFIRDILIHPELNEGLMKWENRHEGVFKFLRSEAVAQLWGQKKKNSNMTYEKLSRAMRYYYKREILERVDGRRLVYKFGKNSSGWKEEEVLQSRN
How it was run: as §1

[9] = biological target: CRX (Homo sapiens, UniProt O43186 1-299); conditions: protein: recombinant; tags: N-terminal GST; dsDNA, one strand shown
CRX, sequence (O43186 whole entry): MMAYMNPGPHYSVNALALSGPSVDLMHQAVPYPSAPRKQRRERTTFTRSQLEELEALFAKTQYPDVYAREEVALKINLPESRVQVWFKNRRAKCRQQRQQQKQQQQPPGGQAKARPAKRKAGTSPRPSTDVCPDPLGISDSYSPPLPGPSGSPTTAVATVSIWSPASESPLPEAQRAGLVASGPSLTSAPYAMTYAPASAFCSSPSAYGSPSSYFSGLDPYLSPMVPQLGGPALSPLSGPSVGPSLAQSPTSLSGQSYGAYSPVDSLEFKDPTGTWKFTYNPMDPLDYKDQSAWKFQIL
How it was run: as §1

[10] = biological target: ETV1 (Homo sapiens, UniProt P50549 1-477); conditions: protein: recombinant; tags: N-terminal GST; dsDNA, one strand shown
ETV1, sequence (P50549 whole entry): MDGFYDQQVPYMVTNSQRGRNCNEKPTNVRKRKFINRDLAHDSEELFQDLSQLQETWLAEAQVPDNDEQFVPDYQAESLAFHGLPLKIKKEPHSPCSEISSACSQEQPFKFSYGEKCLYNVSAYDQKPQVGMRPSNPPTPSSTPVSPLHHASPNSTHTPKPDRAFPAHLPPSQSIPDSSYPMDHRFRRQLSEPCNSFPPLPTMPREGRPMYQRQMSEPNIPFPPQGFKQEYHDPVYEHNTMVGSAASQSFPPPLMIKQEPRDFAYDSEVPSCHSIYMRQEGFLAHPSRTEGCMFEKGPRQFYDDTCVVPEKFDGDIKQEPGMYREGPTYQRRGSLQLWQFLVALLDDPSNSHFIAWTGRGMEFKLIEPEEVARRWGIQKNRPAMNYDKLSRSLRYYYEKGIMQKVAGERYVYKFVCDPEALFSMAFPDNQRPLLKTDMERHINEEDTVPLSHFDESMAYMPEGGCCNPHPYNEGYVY
How it was run: as §1

[11] = biological target: T6, ERF (Homo sapiens, UniProt P50548 1-548); conditions: protein: recombinant; tags: N-terminal GST; dsDNA, one strand shown
T6 sequence: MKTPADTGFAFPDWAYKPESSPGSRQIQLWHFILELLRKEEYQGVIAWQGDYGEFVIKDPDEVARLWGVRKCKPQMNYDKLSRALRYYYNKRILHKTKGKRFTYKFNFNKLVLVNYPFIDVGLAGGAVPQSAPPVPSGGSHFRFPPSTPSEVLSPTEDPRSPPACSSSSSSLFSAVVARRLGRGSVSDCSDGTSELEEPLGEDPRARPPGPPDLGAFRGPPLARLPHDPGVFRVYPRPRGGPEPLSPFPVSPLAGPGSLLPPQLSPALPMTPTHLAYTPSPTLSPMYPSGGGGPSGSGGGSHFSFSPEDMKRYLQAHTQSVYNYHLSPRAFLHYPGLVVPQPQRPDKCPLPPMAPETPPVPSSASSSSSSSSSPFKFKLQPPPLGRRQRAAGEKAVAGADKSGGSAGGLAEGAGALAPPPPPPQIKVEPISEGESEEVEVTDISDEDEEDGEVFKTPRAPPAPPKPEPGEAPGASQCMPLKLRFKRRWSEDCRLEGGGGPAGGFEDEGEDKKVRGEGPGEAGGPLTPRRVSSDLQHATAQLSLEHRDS
How it was run: as §1

[12] = biological target: T7, ETV3L (Homo sapiens, UniProt Q6ZN32 1-361); conditions: protein: recombinant; tags: N-terminal GST; dsDNA, one strand shown
T7 sequence: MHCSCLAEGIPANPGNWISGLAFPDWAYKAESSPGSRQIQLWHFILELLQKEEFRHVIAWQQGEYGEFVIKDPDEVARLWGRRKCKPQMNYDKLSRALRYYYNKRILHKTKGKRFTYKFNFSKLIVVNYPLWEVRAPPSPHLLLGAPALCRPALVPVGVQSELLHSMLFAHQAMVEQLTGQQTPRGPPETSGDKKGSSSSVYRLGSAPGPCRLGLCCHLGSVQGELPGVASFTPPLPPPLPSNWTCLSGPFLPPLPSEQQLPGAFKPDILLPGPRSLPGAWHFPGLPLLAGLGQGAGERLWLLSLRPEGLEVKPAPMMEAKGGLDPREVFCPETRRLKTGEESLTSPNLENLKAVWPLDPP
How it was run: as §1

[13] = biological target: T8, ETS2 (Homo sapiens, UniProt P15036 1-469); conditions: protein: recombinant; tags: N-terminal GST; dsDNA, one strand shown
T8 sequence: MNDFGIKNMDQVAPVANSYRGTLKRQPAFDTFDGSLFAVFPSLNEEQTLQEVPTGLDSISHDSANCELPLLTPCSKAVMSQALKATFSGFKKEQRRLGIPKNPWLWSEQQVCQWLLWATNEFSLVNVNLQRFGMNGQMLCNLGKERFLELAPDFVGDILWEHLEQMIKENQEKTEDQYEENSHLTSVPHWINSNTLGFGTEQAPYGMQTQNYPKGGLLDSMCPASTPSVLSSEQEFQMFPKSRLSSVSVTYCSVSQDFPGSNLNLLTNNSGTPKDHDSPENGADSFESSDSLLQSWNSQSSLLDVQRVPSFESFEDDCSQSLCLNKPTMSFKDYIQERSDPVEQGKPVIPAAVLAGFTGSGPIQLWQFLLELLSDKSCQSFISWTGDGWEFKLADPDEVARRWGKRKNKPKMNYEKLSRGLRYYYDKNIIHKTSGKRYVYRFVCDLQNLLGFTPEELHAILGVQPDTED
How it was run: as §1

[14] = biological target: T9, SPDEF (Homo sapiens, UniProt O95238 1-335); conditions: protein: recombinant; tags: N-terminal GST; dsDNA, one strand shown
T9 sequence: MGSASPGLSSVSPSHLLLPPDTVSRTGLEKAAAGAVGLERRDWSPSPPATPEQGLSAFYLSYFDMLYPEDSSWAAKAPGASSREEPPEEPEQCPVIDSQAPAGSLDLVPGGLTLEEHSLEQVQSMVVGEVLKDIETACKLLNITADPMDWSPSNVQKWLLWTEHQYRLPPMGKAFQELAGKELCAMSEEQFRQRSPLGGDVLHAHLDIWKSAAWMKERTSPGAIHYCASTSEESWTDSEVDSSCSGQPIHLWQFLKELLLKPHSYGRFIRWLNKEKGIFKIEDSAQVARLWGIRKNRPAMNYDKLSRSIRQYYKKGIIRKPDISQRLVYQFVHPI
How it was run: as §1

[15] = biological target: T10, ETV7 (Homo sapiens, UniProt Q9Y603 1-341); conditions: protein: recombinant; tags: N-terminal GST; dsDNA, one strand shown
T10 sequence: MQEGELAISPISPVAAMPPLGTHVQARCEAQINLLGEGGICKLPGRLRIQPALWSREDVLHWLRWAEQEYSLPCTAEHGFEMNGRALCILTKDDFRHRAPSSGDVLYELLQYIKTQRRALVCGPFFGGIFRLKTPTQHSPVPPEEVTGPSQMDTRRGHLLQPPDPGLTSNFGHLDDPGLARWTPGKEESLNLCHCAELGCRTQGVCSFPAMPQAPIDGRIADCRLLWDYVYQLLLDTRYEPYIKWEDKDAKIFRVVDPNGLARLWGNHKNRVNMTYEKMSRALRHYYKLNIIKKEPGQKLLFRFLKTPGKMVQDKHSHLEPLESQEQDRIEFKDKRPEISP
How it was run: as §1

[16] = biological target: T11, ELF5 (Homo sapiens, UniProt Q9UKW6-2 1-255); conditions: protein: recombinant; tags: N-terminal GST; dsDNA, one strand shown
T11 sequence: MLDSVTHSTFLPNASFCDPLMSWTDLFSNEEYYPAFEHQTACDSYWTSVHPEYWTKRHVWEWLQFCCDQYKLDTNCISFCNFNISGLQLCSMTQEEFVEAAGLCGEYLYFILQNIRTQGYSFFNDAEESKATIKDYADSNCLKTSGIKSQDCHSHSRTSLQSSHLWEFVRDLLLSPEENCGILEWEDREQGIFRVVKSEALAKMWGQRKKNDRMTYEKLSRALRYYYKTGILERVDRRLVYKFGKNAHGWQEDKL
How it was run: as §1

[17] = biological target: T12, ETV3 (Homo sapiens, UniProt P41162-2 1-143); conditions: protein: recombinant; tags: N-terminal GST; dsDNA, one strand shown
T12 sequence: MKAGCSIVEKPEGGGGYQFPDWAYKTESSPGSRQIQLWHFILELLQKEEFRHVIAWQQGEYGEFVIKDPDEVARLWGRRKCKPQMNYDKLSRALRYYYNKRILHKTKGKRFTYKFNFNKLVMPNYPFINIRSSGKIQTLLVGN
How it was run: as §1

[18] = biological target: ETV6 (Homo sapiens, UniProt P41212 1-452); conditions: protein: recombinant; tags: N-terminal GST; dsDNA, one strand shown
ETV6, sequence (P41212 whole entry): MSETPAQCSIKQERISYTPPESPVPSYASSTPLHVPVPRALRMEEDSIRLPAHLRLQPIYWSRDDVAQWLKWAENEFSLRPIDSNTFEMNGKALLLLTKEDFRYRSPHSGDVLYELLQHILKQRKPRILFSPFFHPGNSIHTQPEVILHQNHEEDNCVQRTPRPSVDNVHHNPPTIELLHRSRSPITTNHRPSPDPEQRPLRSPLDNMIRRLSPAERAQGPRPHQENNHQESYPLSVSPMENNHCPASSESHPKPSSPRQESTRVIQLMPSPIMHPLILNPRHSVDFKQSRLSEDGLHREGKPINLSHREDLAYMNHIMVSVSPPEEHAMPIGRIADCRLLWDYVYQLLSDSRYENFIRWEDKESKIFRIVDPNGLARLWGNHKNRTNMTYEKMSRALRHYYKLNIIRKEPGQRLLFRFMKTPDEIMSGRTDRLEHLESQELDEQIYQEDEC
How it was run: as §1

TTGGTT
binding signal [1]: 1.31 fold enrichment (6-mer frequency, TF over GST control) | binding signal [2]: 1.44 fold enrichment (6-mer frequency, TF over GST control) | binding signal [3]: 1.18 fold enrichment (6-mer frequency, TF over GST control) | binding signal [4]: 1.47 fold enrichment (6-mer frequency, TF over GST control) | binding signal [5]: 1.42 fold enrichment (6-mer frequency, TF over GST control) | binding signal [6]: 1.32 fold enrichment (6-mer frequency, TF over GST control) | binding signal [7]: 1.29 fold enrichment (6-mer frequency, TF over GST control) | binding signal [8]: 1.23 fold enrichment (6-mer frequency, TF over GST control) | binding signal [9]: 1.29 fold enrichment (6-mer frequency, TF over GST control) | binding signal [10]: 1.4 fold enrichment (6-mer frequency, TF over GST control) | binding signal [11]: 1.43 fold enrichment (6-mer frequency, TF over GST control) | binding signal [12]: 1.45 fold enrichment (6-mer frequency, TF over GST control) | binding signal [13]: 1.48 fold enrichment (6-mer frequency, TF over GST control) | binding signal [14]: 1.45 fold enrichment (6-mer frequency, TF over GST control) | binding signal [15]: 1.52 fold enrichment (6-mer frequency, TF over GST control) | binding signal [16]: 1.37 fold enrichment (6-mer frequency, TF over GST control) | binding signal [17]: 1.36 fold enrichment (6-mer frequency, TF over GST control) | binding signal [18]: 1.44 fold enrichment (6-mer frequency, TF over GST control)
